Only some compounds are listed: those with a hit (about 1.1% of all), similar ones and a draw of the others.
Glyco luc inh – N-linked glycosylation inhibition. D54 ERlucT glycosylation luciferase reporter, 24 h; percent of 100 nM tunicamycin response. AID 588692. 360,000 compounds, 0.23% hits. reporter increase, % at 12.5 µM;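 active = mean luciferase reporter signal, scaled so untreated is 0 and the glycosylation-blocking control 100, at or above a set limit in every replicate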;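 note: luciferase carries N-glycosylation sites so blocking glycosylation raises the light; 0% = median of neutral control wells and 100% = median of 100 nM tunicamycin wells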
HDAC3 inh – inhibitors of human histone deacetylase 3; inhibition, % at 8.3 µM; 320,000 compounds, 0.15% hits; O15379; AID 2718; recombinant HDAC3, fluorogenic peptide/trypsin coupled, fluorescence; in the data active = inhibition above about 26%, passing the limit was not always enough
Keap1 Nrf2 FP – disrupts human Keap1 binding to Nrf2 peptide | Q14145 | 340,000 compounds, 0.15% hits | inhibition, % at 9.4 µM | Keap1 Kelch-Nrf2 peptide fluorescence polarization, 1536-well; in the data active = inhibition above about 12%;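 note: human Keap1 Kelch domain with fluorescein labeled Nrf2 9mer peptide probe; 0% = neutral control wells and 100% = peptide positive control; higher means more block of Keap1 binding to Nrf2 peptide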
Casp6 inh – inhibitors of human caspase-6. P55212. purified caspase-6, Z-VEID-R110 cleavage fluorescence. inhibition, % at 12.5 µM. AID 686996. 350,000 compounds, 0.53% hits;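 active = mean inhibition across replicates at least about 35%, with every replicate also reaching that limit, limit read from the data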;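 note: 0% = median of neutral control wells and 100% = no fluorescence left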
NSD2 inh – NSD2 (human) methyltransferase inhibition | NSD2 peptide methylation, AlphaScreen, 120 min | 310,000 compounds, 0.54% hits | O96028 | AID 743445 | inhibition, % at 12.5 µM; in the data active = inhibition above about 50%
LANA DNA inh – blocks KSHV LANA C-terminal domain binding to DNA | inhibition, % at 9 µM | 340,000 compounds, 0.078% hits | MBP-C-LANA/FAM-LBS DNA binding, fluorescence polarization | AID 504423;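 active = highest replicate inhibition at or above 60% at 9 µM, even if other replicates fall short; inactive = all replicates below 60% inhibition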;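 note: 0% = neutral control wells and 100% = 4 µM acridine orange control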
* = called active by the depositor; ? = inconclusive; . = no result given.

SMILES	Glyco luc inh	HDAC3 inh	Keap1 Nrf2 FP	Casp6 inh	NSD2 inh	LANA DNA inh
O=C(O)c1ccc(NC2=C/C(=N/S(=O)(=O)c3cccs3)c3ccccc3C2=O)cc1	3	.	.	100*	.	.
COc1cc(/C=C2\CCC/C(=C\c3ccc(O)c(OC)c3)C2=O)ccc1O	?	7	-4	17	12	-1
Fc1cccc(F)c1/C=N/NC(=S)Nc1cccnc1	3	0	-6	3	1	-1
COc1ccccc1Oc1c(C)oc2cc(OC(=O)c3ccco3)ccc2c1=O	3	0	3	.	-1	0
COCCN(C(=O)CCl)C(C(=O)NC1CCCCC1)c1ccccc1C (stereo unspecified)	30*	-12	1	7	1	2
C=C1[C@H](C)CN[C@H]1CCO	1	.	2	43*	.	-2
C[C@@H]1CCCCO[C@H](CN(C)S(=O)(=O)c2cccs2)[C@@H](C)CN([C@H](C)CO)C(=O)c2cc(NC(=O)CCCN(C)C)ccc2O1	.	.	.	-9	.	.
O=C(Nc1ccc(F)cc1)N1CCN(C(=O)C2CCCO2)CC1 (stereo unspecified)	3	10	4	82*	0	1
CCc1sc(C(=O)Nc2ccc(NC(C)=O)cc2)cc1C	-2	0	3	1	1	1
C=CCC[C@@H](Cc1ccc(F)cc1)C(=O)OC[C@@H]1CCCN1C(=O)[C@H](CC=C)CC(=O)N[C@H](CO)Cc1ccccc1	0	18	-5	1	.	2
C[C@@H]1CN([C@H](C)CO)C(=O)c2cc(NC(=O)C3CCCCC3)ccc2O[C@H]1CN(C)S(C)(=O)=O	.	.	.	-2	.	.
Cn1cncc1C#Cc1c(C=O)n(C)c2ccccc12	-1	-2	4	-6	.	0
Cn1cc(-c2cnc3c(NC=O)cc(-c4cccc(C(F)(F)F)c4)cn23)cn1	4	.	.	4	-12	.
O=C(CCCCCCC(=O)Nc1ccccc1)NO	858*	.	1	-1	.	1
CSC(=NS(=O)(=O)c1ccc(N)cc1)NS(=O)(=O)c1cccs1	4	.	5	8	21	68*
O=C(C[C@H]1CC[C@@H]2[C@H](COC[C@H](O)CN2Cc2ccccc2)O1)NCc1ccccc1Cl	.	.	.	-1	.	.
O=C(c1ccccc1F)N1C[C@H]2[C@@H](c3ccccc31)[C@@H](CO)N2CC1CCCCC1	.	.	.	-2	.	.
C[C@@H]1CN([C@H](C)CO)C(=O)c2cccc(NS(=O)(=O)c3ccc(F)cc3)c2O[C@H]1CN(C)C(=O)Nc1ccc2c(c1)OCO2	.	.	.	1	.	.
C=C(C)Cc1c(C)c(C#N)c2nc3ccccc3n2c1NCCCN(C)C	38*	-1	.	-1	0	.
CCOC(=O)C1(Cc2ccccc2C)CCCN(C(=O)CCc2cccnc2)C1 (stereo unspecified)	1	7	1	60*	-1	0
O=C(CCc1nc(-c2ccccc2F)no1)Nc1ccc(Oc2ccccc2)cc1	-1	27*	3	.	0	0
Cc1cc(C(=O)N/N=C/c2cc(Br)c(Br)o2)n[nH]1	3	9	-2	54*	16	2
C[C@@H]1CN([C@@H](C)CO)S(=O)(=O)c2ccc(C#CCN(C)C)cc2O[C@@H]1CN(C)Cc1cccnc1	.	.	.	-2	.	.
C[C@@H]1CN([C@@H](C)CO)C(=O)Cc2cc(NC(=O)NC3CCCCC3)ccc2O[C@H]1CN(C)S(=O)(=O)c1cn(C)cn1	.	.	.	0	.	.
c1ccc2c(c1)C1=NCCN1c1ccccc1-2	78*	.	.	-4	3	.
SMILES	Glyco luc inh	HDAC3 inh	Keap1 Nrf2 FP	Casp6 inh	NSD2 inh	LANA DNA inh
CCCCNC(=O)N1CCc2[nH]c3ccccc3c2C1	-2	-12	-7	21	0	4
CCCNC1=C(N(C(C)=O)c2cccc(F)c2)C(=O)c2ccccc2C1=O	-23	4	3	80*	78*	-2
CCOC(=O)N1CCN(C2=C(NS(=O)(=O)c3ccc(C)cc3)C(=O)c3ccccc3C2=O)CC1	-7	3	0	.	64*	-1
COc1ccc(Sc2ccccc2CN(C)C)cc1OC	-2	-1	-2	.	16	-1
CCOC(=O)C1=C(C)N=c2sc(=Cc3cc(Cl)c(OCC(=O)O)c(Cl)c3)c(=O)n2C1c1cccc(OC)c1 (stereo unspecified)	1	.	.	38*	.	.
CCN(CC)c1ccc2c(-c3ccc(S(=O)(=O)O)cc3S(=O)(=O)[O-])c3ccc(=[N+](CC)CC)cc-3oc2c1	-11	4	82*	-40	61*	121*
CC(=O)N(C1=C(N)C(=O)c2ccccc2C1=O)C(C)C	6	2	-3	12	81*	0
O=C(C[C@H]1C[C@@H]2c3cc(NS(=O)(=O)c4ccc(F)cc4)ccc3O[C@@H]2[C@@H](CO)O1)N1CCCCC1	.	.	.	3	.	.
C[C@@H]1CCCCO[C@@H](CN(C)C(=O)Nc2ccccc2)[C@H](C)CN([C@@H](C)CO)C(=O)c2cc(NS(=O)(=O)c3cccs3)ccc2O1	.	.	.	1	.	.
CC(C)OC(=O)c1ccc(OC(=O)c2cccnc2)cc1	2	47*	-3	-2	0	2
C[C@H]1CN([C@@H](C)CO)C(=O)c2cc(C3=CCCCC3)cnc2O[C@@H]1CN(C)C(=O)CN1CCOCC1	.	.	.	1	.	.
Cc1ccc(S(=O)(=O)Nc2ccc3c(c2)n(C)c(=O)n3C)cc1	65*	-6	3	-2	0	3
COc1cc(/C=N/Nc2nc(N3CCCC3)nc(N3CCCC3)n2)ccc1O	6	38*	-2	.	-7	-1
O=C(Nc1cccc(F)c1)N1CCCCN2[C@@H](CO)[C@@H](c3ccc(-c4ccncc4)cc3)[C@@H]2C1	.	.	.	-3	.	.
C=CCN=c1scc(-c2ccco2)n1/N=C/c1ccc(O)c(O)c1O	-1	13	0	23	17	-1
CN1[C@@H]2Cn3c(cccc3=O)[C@H]1[C@@H](C(=O)NCC1CCCCC1)[C@@H]2CO	.	.	.	1	.	.
Cc1cc(NS(=O)(=O)c2ccc(NC(=O)COc3ccccc3[N+](=O)[O-])cc2)no1	1	.	3	74*	39	2
COc1ccc(OC)c(NC(=O)c2cc(S(=O)(=O)N(C)C)ccc2N2CCCC2)c1	1	7	-4	2	1	0
COc1ccc(S(=O)(=O)N2CCOCC2)cc1C(=O)NCC(c1ccccc1)c1ccccc1	-3	.	-7	50*	-4	-3
CC(/C=N/NC(=O)c1cc(-c2ccc(C)s2)[nH]n1)=C\c1ccccc1	27*	6	-3	0	4	-3
CCOC(=O)C(=O)Cc1cccnn1	2	.	2	44*	24	72*
